Measured values as given in PubChem BioAssay (NCATS).
Records with an inconclusive call do not appear. Active and inactive are the calls of the source. The call rests on the fitted dose curve; in most records, active means well fitted inhibition curve with a large enough effect in the signal ratio, with a control signal flat (not every such curve was filed as active); inconclusive means small, poorly fitted or top-dose-only effect, or effect the other way, or a change in a side signal; inactive means flat fitted curve, though single readings scatter; the % refers to the signal ratio.

Target: Peroxisome proliferator-activated receptor gamma (Homo sapiens) (UniProt P37231)
Experiment: qHTS assay for small molecule antagonists of peroxisome proliferator-activated receptor gamma signaling (AID 588537); further: % of control where 0% means no effect
Details: HEK293 PPARg-UAS-bla, beta-lactamase ratio, antagonist mode; series mostly up to 76.8 µM; activity, negative = inhibition: at the top concentration
Text: NIH Chemical Genomics Center [NCGC]
U.S. Environmental Protection Agency [EPA]
National Institutes of Environmental Health Sciences [NIEHS]
National Toxicology Program [NTP]
The Peroxisome proliferator-activated receptors (PPARs) are lipid-activated transcription factors of the nuclear receptor superfamily with three distinct subtypes namely PPAR alpha, PPAR delta (also called PPAR beta) and PPAR gamma. All these subtypes heterodimerizes with Retinoid X receptor (RXR) and these heterodimers regulate transcription of various genes. PPAR-gamma (glitazone receptor) ligands have been used in the treatment of type 2 diabetes and dyslipidaemia. It is involved in the regulation of glucose and lipid metabolism. PPAR-gamma activates certain genes like Paraoxonase 1 which is responsible for hydrolyzing organophosphates. PPAR-gamma ligands may also be therapeutically important in the treatment of coronary artery disease, obesity and cancer and atherosclerosis.
NCGC Assay Protocol Summary
Using a beta-lactamase reporter-gene under control of Peroxisome Proliferator-Activated-gamma (PPAR-gamma) response element, a cell-based assay [GeneBLAzer PPAR-gamma-UAS-bla assay developed by Invitrogen] was used to measure PPAR-gamma ligands signaling. GeneBLAzer PPAR-gamma-UAS-bla-HEK293 cells were used with assay medium containing 1% charcoal/dextran treated FBS. The assay was performed in clear bottom black Greiner 1536-well plates. Library compounds were measured for their ability to inhibit the reporter gene activity. Compounds were screened in a titration series in 1536-well format. The fluorescence intensity (405 nm excitation, 460/530 nm emission) was measured using an EnVision plate reader. Data was normalized relative to Rosiglitazone control (50 nM, 100%), and DMSO only wells (basal, 0%). Concentration-response titration points for each compound were fitted to the Hill equation yielding concentrations of half-maximal inhibition (IC50) and maximal response (efficacy) values.
qHTS protocol for PPAR-gamma beta-lactamase assay in antagonist mode
[Step] [Parameter] [Value] [Description]
1. Reagent; 5 uL; 3000 cells/well
2. Incubation; 37 C for 6-6.5 hrs
4. Controls (GW9662, PPAR-gamma antagonist); 23 nL,
5. Agonist (Stimulator); 1uL; Rosiglitazone at 50 nM (final) concentration
6. Incubation; 37 C for 16 hrs
7. Detection reagent; 1 uL of CCF4-dye
8. Incubation; RT for 2 hrs
9. Detection; Fluorescence; Envision plate reader

Chain of Peroxisome proliferator-activated receptor gamma (Homo sapiens) (P37231 whole entry, looked up): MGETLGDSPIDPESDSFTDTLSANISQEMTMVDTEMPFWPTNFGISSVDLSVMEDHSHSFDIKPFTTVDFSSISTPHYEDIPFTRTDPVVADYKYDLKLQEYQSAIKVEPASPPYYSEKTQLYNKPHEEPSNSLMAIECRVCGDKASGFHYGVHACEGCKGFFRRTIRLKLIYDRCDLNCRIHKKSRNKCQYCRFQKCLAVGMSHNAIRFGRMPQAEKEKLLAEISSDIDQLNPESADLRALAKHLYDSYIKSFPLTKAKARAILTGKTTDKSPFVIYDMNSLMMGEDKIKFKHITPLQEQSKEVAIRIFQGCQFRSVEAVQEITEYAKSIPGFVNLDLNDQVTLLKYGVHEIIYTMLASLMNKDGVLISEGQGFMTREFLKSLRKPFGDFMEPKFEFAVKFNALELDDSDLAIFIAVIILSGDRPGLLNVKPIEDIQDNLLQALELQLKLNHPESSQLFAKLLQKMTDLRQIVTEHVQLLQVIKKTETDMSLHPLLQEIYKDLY

**Q.** For `CNC(=O)c1ccccc1`, which “activity, negative = inhibition” value is on record?
**A.** 4.39% (inactive)

**Q.** With `OC/C(Br)=C(\Br)CO` as the compound, how does the “activity, negative = inhibition” value read?
**A.** 1.83% (inactive)

**Q.** Which “activity, negative = inhibition” value does the source give for `c1ccsc1` here?
**A.** 8.6% (inactive)

**Q.** Which “activity, negative = inhibition” value does the source give for `O=C1CCCCC1` here?
**A.** -0.544% (inactive)

**Q.** Which “activity, negative = inhibition” value does the source give for `BrC/C=C/CBr` here?
**A.** -5.65% (inactive)

**Q.** For `Nc1nc(CC(=O)O)cs1`, which “activity, negative = inhibition” value is on record?
**A.** -14.2% (inactive)

**Q.** For `O=C(O)c1ccc(Cl)c(Cl)c1`, which “activity, negative = inhibition” value is on record?
**A.** 12.7% (inactive)

**Q.** Which “activity, negative = inhibition” value does the source give for `COc1ccc(N)c(OC)c1` here?
**A.** -12% (inactive)

**Q.** For `CC/C=C/C#N`, which “activity, negative = inhibition” value is on record?
**A.** -4.75% (inactive)

**Q.** `CC(C)N(C)C` was tested. Which “activity, negative = inhibition” value did it give?
**A.** -9.76% (inactive)

**Q.** `CCC(=O)/C=C/C1C(C)=CCCC1(C)C` (stereo not given) was tested. Which “activity, negative = inhibition” value did it give?
**A.** 5.76% (inactive)

**Q.** `Cc1ccc2ccccc2c1[N+](=O)[O-]` was tested. Which “activity, negative = inhibition” value did it give?
**A.** 12.6% (inactive)

**Q.** With `NCCCCCCN` as the compound, how does the “activity, negative = inhibition” value read?
**A.** -2.86% (inactive)

**Q.** Which “activity, negative = inhibition” value does the source give for `CC(=O)Nc1cccc(N)c1` here?
**A.** -1.58% (inactive)

**Q.** For `CNc1ccc([N+](=O)[O-])cc1`, which “activity, negative = inhibition” value is on record?
**A.** 8.08% (inactive)

**Q.** `CCOc1cc(OCC)c(C(C)=O)cc1OCC` was tested. Which “activity, negative = inhibition” value did it give?
**A.** -9.34% (inactive)

**Q.** Which “activity, negative = inhibition” value does the source give for `CN(C)CCCNCCCN` here?
**A.** -2.46% (inactive)

**Q.** `CC(=O)Nc1ccccc1C` was tested. Which “activity, negative = inhibition” value did it give?
**A.** 7.26% (inactive)

**Q.** For `CC(O)CC(C)O` (stereo not given), which “activity, negative = inhibition” value is on record?
**A.** 14.5% (inactive)

**Q.** Which “activity, negative = inhibition” value does the source give for `Cc1cscn1` here?
**A.** 7.33% (inactive)

**Q.** Which “activity, negative = inhibition” value does the source give for `C=Cc1ccccc1C=C` here?
**A.** -6.76% (inactive)

**Q.** Which “activity, negative = inhibition” value does the source give for `O=C1OC(=O)c2cc([N+](=O)[O-])ccc21` here?
**A.** 0.47% (inactive)

**Q.** `CCc1ccccc1O` was tested. Which “activity, negative = inhibition” value did it give?
**A.** -11.6% (inactive)

**Q.** How did the “activity, negative = inhibition” value turn out when `CC(C)c1ccccc1` was run?
**A.** 4.45% (inactive)

**Q.** For `Nc1cccc2c(=O)[nH][nH]c(=O)c12`, which “activity, negative = inhibition” value is on record?
**A.** 6.2% (inactive)

**Q.** `C=CCn1c(=O)n(CC=C)c(=O)n(CC=C)c1=O` was tested. Which “activity, negative = inhibition” value did it give?
**A.** -7% (inactive)

**Q.** How did the outcome turn out when `c1ccc(Nc2ccccc2)cc1` was run?
**A.** inactive

**Q.** How did the “activity, negative = inhibition” value turn out when `CCCCN(CCO)CCCC` was run?
**A.** 3.33% (inactive)

**Q.** How did the outcome turn out when `O=C1OC(=O)c2c(Br)c(Br)c(Br)c(Br)c21` was run?
**A.** inactive

**Q.** `C=CC(=O)NC(C)C` was tested. Which “activity, negative = inhibition” value did it give?
**A.** -12.7% (inactive)

**Q.** Which outcome does the source give for `S=C([S-])NCCNC(=S)[S-].[Zn+2]` here?
**A.** inactive

**Q.** How did the “activity, negative = inhibition” value turn out when `Cc1ccc(Cl)cc1N` was run?
**A.** 1% (inactive)

**Q.** With `C=CCCCCCCC=C` as the compound, how does the “activity, negative = inhibition” value read?
**A.** 11.1% (inactive)

**Q.** `CCCCCCC=O` was tested. Which “activity, negative = inhibition” value did it give?
**A.** 14.1% (inactive)

**Q.** How did the “activity, negative = inhibition” value turn out when `CCCCC(CC)C(=O)O` (stereo not given) was run?
**A.** 9.37% (inactive)

**Q.** How did the “activity, negative = inhibition” value turn out when `COC(=O)CC#N` was run?
**A.** 1.12% (inactive)

**Q.** Which “activity, negative = inhibition” value does the source give for `NC(=O)/N=N/C(N)=O` here?
**A.** 5.17% (inactive)

**Q.** How did the “activity, negative = inhibition” value turn out when `C=C(C)C1CC=C(C)C(OC(C)=O)C1` (stereo not given) was run?
**A.** -13.6% (inactive)

**Q.** With `CC(=O)Nc1ccc(N)cc1` as the compound, how does the “activity, negative = inhibition” value read?
**A.** 0.389% (inactive)

**Q.** With `O=C(O[C@@H](C(=O)O)[C@@H](OC(=O)c1ccccc1)C(=O)O)c1ccccc1` as the compound, how does the “activity, negative = inhibition” value read?
**A.** -9.76% (inactive)
